Giardia killer: Small Molecules that selectively kill Giardia lamblia: qHTS; Giardia lamblia trophozoite viability; activity change, % at 7.66 µM, hits read low; 340,000 tested, 0.15% active; AID 540267, 2011; in the data active means activity change below about -80%; inconclusive means between about -30% and that limit;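 further: parasites exposed to compound for two days anaerobically before the ATP read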
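Luminescent ATP signal served as the viability read-out, measured 15-30 min after adding ATP detection reagent to trophozoites that had been incubated with compounds for 48 hrs at 37 deg C anaerobically at 100 cells/well.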
KB-3-1 tox: qHTS assay for MDR1-selective chemotherapeutics: Primary screen using the parental adenocarcinoma cell KB-3-1. KB-3-1 viability, CellTiter-Glo ATP luminescence, 72 h. Potency, µM (highest dose often 46.1 µM), hits mostly cytotoxic. 400,000 tested, 1.4% active. AID 1347075, 2019; further: potency means the concentration at half of the fitted maximal effect; nearly all actives have a fitted effect of over 60% in size
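KB-3-1 parental drug-naive adenocarcinoma cells in DMEM/10% FBS, incubated 72 h at 37 C with pin-transferred compounds across a concentration series. Viability by CellTiter-Glo luminescence; concentration-response curves fitted after normalization.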
KB-V1 MDR tox: qHTS assay for MDR1-selective chemotherapeutics: Primary screen using the drug-selected MDR subline cells KB-V1; Potency, µM (highest dose often 46.1 µM), most hits filed as cytotoxic; AID 1347076, 2019; 400,000 tested, 3.4% active; KB-V1 MDR cells viability, CellTiter-Glo, 72 h; further: potency means the concentration at half of the fitted maximal effect; nearly all actives have a fitted effect of over 60% in size
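qHTS viability screen in drug-selected KB-V1 MDR cells: 72 h compound treatment at 37 degrees C, ATP luminescence end point.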
A549 viability: Nrf2 qHTS screen for inhibitors: counterscreen for cytotoxicity. 390,000 tested, 0.16% active. Potency, µM (highest dose often 46 µM), inactives show at the top dose activity change, negative = cytotoxicity, usual class: inhibitors. A549 ARE-Fluc cells, CellTiter-Fluor viability, 18-24 h; further: potency means the concentration at half of the fitted maximal effect
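A549 ARE_Fluc cells in 5% FBS OPTI-MEM were exposed to compounds in concentration-response for 18-24 h at 37 deg C. Viability was read by CellTiter-Fluor fluorescence (Ex 405/Em 525) after 30 min, before the luciferase read.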
Nrf2 inh: Nrf2 qHTS screen for inhibitors; A549 ARE-Fluc reporter, luciferase luminescence, 18-24 h; Potency, µM (top dose mostly 46 µM), without a hit: at the highest dose activity change, negative = inhibition, hits mostly inhibitors; 360,000 tested, 2.1% active; AID 504444, 2011; further: potency means the concentration at half of the fitted maximal effect; nearly all actives have a fitted effect of over 60% in size
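Quantitative HTS in A549 cells stably bearing an antioxidant response element-firefly luciferase construct. Inhibition of Nrf2-driven transcription was scored by luminescence after 18-24 h of compound exposure at 37 °C.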
PI4K2A block: qHTS for small molecular inhibitors of PI4K2A; Phosphatidylinositol 4-kinase type 2-alpha (Homo sapiens), Q9BTU6; purified PI4K2A, ADP-Glo luminescence, 1 h; stronger effect = lower value; activity change, negative = inhibition, % at 76.9 µM; 420,000 tested, 0.13% active; in the data active means activity change below about -50%; inconclusive means mostly about -30% to -49%;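 further: -100% = wells without enzyme as full effect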
Target sequence (Q9BTU6 whole entry, looked up): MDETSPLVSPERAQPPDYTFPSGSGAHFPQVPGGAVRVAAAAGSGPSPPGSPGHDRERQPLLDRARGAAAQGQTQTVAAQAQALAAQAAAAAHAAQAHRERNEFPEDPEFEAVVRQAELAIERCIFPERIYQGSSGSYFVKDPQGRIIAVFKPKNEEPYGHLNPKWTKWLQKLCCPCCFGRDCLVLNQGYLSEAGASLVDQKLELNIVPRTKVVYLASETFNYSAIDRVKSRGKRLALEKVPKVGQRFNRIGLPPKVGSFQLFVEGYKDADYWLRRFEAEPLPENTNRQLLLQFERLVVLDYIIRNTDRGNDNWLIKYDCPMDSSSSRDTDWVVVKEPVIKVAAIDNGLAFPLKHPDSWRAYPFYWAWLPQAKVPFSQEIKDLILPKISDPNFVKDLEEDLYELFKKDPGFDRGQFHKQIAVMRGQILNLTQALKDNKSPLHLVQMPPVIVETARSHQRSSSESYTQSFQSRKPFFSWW
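ADP-Glo luminescence measured ADP generated by PI4K2A enzyme (4 ug/mL before mixing) with 1.2 mM PI substrate (pre-mix) and 300 microM ATP (pre-mix). Tris pH7.5 buffer with MgCl2, Triton X-100; 1 h reaction at ambient temperature.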
* = called active by the depositor; i = inactive; ? = inconclusive; nt = no result given; ! = a repeat was not active; [ ] = remark or other dose. Sampled rows, rich in hits. Any-hit rate of the full collection: about 5.7%. Unless noted, the call rests on the fitted dose curve; in most records, active means well fitted curve in the direction sought with a large enough effect; inconclusive means small, poorly fitted or top-dose-only effect, or another doubt; inactive means no such curve, though single readings can be large; an effect the other way counts as inactive or inconclusive. Unless noted, on the % scale 0 is the no-effect control and ±100 the full control effect.

SMILES	Giardia killer	KB-3-1 tox	KB-V1 MDR tox	A549 viability	Nrf2 inh	PI4K2A block
COc1ccc2nc(C)cc(SCC(=O)N/N=C/c3cccc4ccccc34)c2c1	5	?	5.8µM*	23µM*	16µM*	-3
CCn1c(=O)cc(N2CCN(c3cccc(C(F)(F)F)c3)CC2)[nH]c1=O	nt	nt	nt	nt	nt	-3
Cc1cccc(Oc2ccccc2NC(=O)CSCC(=O)Nc2cc(C)on2)c1	-10	?	7.3µM*	-21%	?	-2
COCC(=O)N1CCC(C(=O)NCC2COc3ccccc3O2)CC1 (centres undefined)	nt	nt	nt	nt	nt	-1
Cc1ccccc1NC(=O)/C=C/c1cccs1	10	i	?	-3%	?	-6
CCn1c(COc2ccccc2C)nnc1SCC(=O)N1CCN(c2ccccc2)CC1	-8	?	8.2µM*	-2%	?	0
C=CCN1C(=O)[C@H](CC(=O)N2CCN(C(=O)c3ccco3)CC2)[C@@]2(C(=O)OCC)CCCC=C12	nt	nt	nt	nt	nt	-8
COc1cccc(/C=N/NC(=O)Cn2cnc3c2c(=O)n(C)c(=O)n3C)c1	-26	i	?	-4%	-3%	-1
O=C1CN(S(=O)(=O)c2c(F)cccc2F)CCN1S(=O)(=O)c1ccc2c(c1)OCCO2	nt	nt	nt	-1%	-13%	nt
O=C1C=CC2C3C(=O)N(c4ccccc4)C(=O)C3C1N2Cc1ccccc1 (centres undefined)	2	?	18µM*	0%	13%	12
CC1(OC(=O)C2CCCC2)C(=O)C=C2C=C(c3ccsc3)N(C3CCCCC3)C=C2C1=O (centres undefined)	5	21µM*	i	0%	6%	-14
Cc1noc(C)c1COC(=O)c1csc2c1CCC(C)C2 (centres undefined)	-3	i	21µM*	13%	1%	0
CCCN1C(=O)c2ccccc2NC1c1ccc(OC)c(COc2ccc([N+](=O)[O-])cc2)c1 (centres undefined)	12	i	i	0%	-29%	nt
O=C(C[n+]1cc(-c2ccccc2)n2c1CCCCC2)c1ccc(Br)cc1	-7	?	i	-7%	-23%	-2
O=C(NCCc1ccccc1)OCc1cn(Cc2ccc(Cl)cc2)nn1	nt	nt	nt	nt	nt	-1
COc1ccc(CCNc2nc(-c3sc(C)nc3C)cs2)cc1OC	1	?	i	?	21µM*	0
NC(=O)COc1cc2oc(=O)c3c(c2cc1Cl)CCCC3	15	i	8.2µM*	2%	?	0
COc1cnc(-c2ccccn2)nc1Sc1c(Cl)cccc1Cl	2	?	2.9µM*	-11%	?	3
CCN(CC)S(=O)(=O)c1cccc(C(=O)NCC2CCCCC2)c1	19	?	12µM*	0%	?	3
Brc1ccc(-c2nn3c(-c4ccccn4)nnc3s2)o1	-8	?	18µM*	-7%	-5%	-1
COc1cccc(/C=C/C(=O)Nc2ccc(N3CCOCC3)cc2)c1OC	-10	i	i	1%	?	-1
COc1ccc(-c2cc3nc(C)n(N)c(=O)c3s2)cc1	?	?	4.6µM*	16%	6.5µM*	-87*
Cc1cc(C)nc(SCC(=O)Nc2ncc(Cc3cccc(Cl)c3)s2)n1	4	i	4.6µM*	-12%	?	3
Cc1[nH]c2ccccc2c1C(=O)COC(=O)c1c(-c2ccccc2Cl)noc1C	-21	i	i	14%	?	-5
C#CCN1C(=O)[C@]2(NCCc3c2[nH]c2ccc(OC)cc32)c2ccccc21	nt	nt	nt	nt	nt	4
SMILES	Giardia killer	KB-3-1 tox	KB-V1 MDR tox	A549 viability	Nrf2 inh	PI4K2A block
Cc1ccc(NC(=O)C2CCN(S(=O)(=O)c3ccccc3)CC2)cc1	-4	i	?	-10%	15µM*	3
COC(=O)c1ccc(OCC2c3cc(OC)c(OC)cc3CCN2C(=O)c2ccco2)cc1 (centres undefined)	0	i	6.5µM*	-1%	?	-5
COc1ccc(C(=O)c2sc(Nc3ccccc3)nc2N)cc1	-17	i	13µM*!	-7%	?	-4
Cc1ccc(-c2csc(NC(=O)c3ccc([N+](=O)[O-])o3)n2)cc1	-95*	?	i	?	?	-1
CC(C)(C)c1ccc(-c2nnc(SCC(=O)Nc3ccc(S(=O)(=O)Nc4nccs4)cc3)n2-c2ccc(Cl)cc2)cc1	nt	nt	nt	nt	nt	-2
Brc1cccc[n+]1Cc1ccc(C[n+]2ccccc2Br)cc1	nt	?	i	nt	nt	nt
Cc1cc(C)c2cc(C)c3nnc(SCC(=O)NCc4ccc5c(c4)OCO5)n3c2c1	8	i	2.3µM*	-7%	-22%	-12
c1ccc(-c2cccc(CNc3nc(-c4ccccn4)nnc3-c3ccccc3)c2)cc1	nt	nt	nt	nt	nt	0
Cc1cnc(C)c(Nc2nc(C(N)Cc3ccc(Cl)cc3)cs2)n1 (centres undefined)	nt	?	21µM*	nt	nt	2
CCCCC[C@@H](C)N1C[C@@H](COCc2ccccc2)Oc2cc(N3CC[C@@H](N(C)C)C3)ccc2S1(=O)=O	nt	?	21µM*	nt	nt	-6
CCCCNC(=O)Nc1ccc2c(c1)N(C)C(=O)c1ccccc1S2	0	i	i	2%	-11%	-2
COc1cccc(CN(C)C(=O)C(CCSC)NS(=O)(=O)c2ccc3c(c2)OCCO3)c1OC (centres undefined)	-9	i	15µM*	-19%	-9%	0
Cc1cccc(/C=N/NC(=O)c2cc(C)nc3ccccc23)n1	-16	i	?	1%	9%	1
Cc1ccccc1-c1ccc(C(=O)NCc2ccccc2)o1	-4	i	i	-2%	14%	1
COc1ccc(CCN(C)C(=O)c2cc(S(=O)(=O)N3CCCCCC3)ccc2OC)cc1OC	27	i	i	-6%	?	0
CC[n+]1c(/C=C2/C=C(C)CC(C)C2)sc2ccccc21 (centres undefined)	5	?	i	-23%	?	1
Cc1ccc(NS(=O)(=O)c2ccc3c(c2)C(Cl)(Cl)C(=O)N3)cc1C	nt	i	i	1%	8%	nt
Cc1ccc(N(CC(O)Cn2c3ccccc3c3ccccc32)S(=O)(=O)c2ccc(F)cc2)cc1 (centres undefined)	nt	nt	nt	?	?	-6

Screens: PubChem BioAssay, National Center for Advancing Translational Sciences (NCATS)
